# DT40 TDP1 no CPT: qHTS for Inhibitors of human tyrosyl-DNA phosphodiesterase 1 (TDP1): qHTS in cells in absence of CPT; Potency, µM (titrated, usually from 46.2 µM), most hits filed as inhibitors; 15% of 420,000 active; DT40 Tdp1-/- hTDP1 cells, no CPT, ATP luminescence, 48 h; AID 686978, 2013; further: nearly all actives have a fitted effect of over 55% in size
#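 Compound effects on proliferation are scored in DT40 Tdp1-/-;hTDP1 cells in the absence of CPT. ATP levels (CellTiter-Glo luminescence) are recorded after a ≥48 hr, 37 °C incubation.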
# TDP1 cell CPT: growth inhibition of DT40 Tdp1-/-;hTDP1 cells with camptothecin (screen for TDP1 inhibitors). chicken DT40 Tdp1-/-;hTDP1 cells + 20 nM CPT, ATP luminescence, 48 h. Potency, µM (highest dose often 46.2 µM), actives largely listed as inhibitors. 12% of 420,000 active; further: nearly all actives have a fitted effect of over 55% in size
#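 Chicken DT40 Tdp1-/- cells stably complemented with human TDP1 were seeded at 400 cells/well in medium containing 20 nM camptothecin, exposed to pin-transferred compounds, and grown at 37 °C for at least 48 hr. Viability was read as ATP luminescence.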
# TGFb inhibitor: TGF-b pathway inhibition. HepG2 CAGA-GFP TGF-b/SMAD3 reporter, GFP fluorescence, 18 h; TGF-beta stimulated, 500 pg/mL final. Potency, µM (series often up to 46.1 µM), most hits filed as inhibitors. 1.2% of 410,000 active; further: nearly all actives have a fitted effect of over 65% in size
#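 First, reporter cells (HEPG2 CAGA-GFP) rested 2 h at 37 degrees C. Next, compounds were pinned in and TGF-beta added to 500 pg/mL final. After 18 h, GFP was imaged per cell and summed per well.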
# IL1B secr inh: blocks inflammasome-driven IL-1 beta release. THP-1 LPS/ATP IL-1B secretion, AlphaLISA, 16 h; active compounds read low. activity change, % at 57.5 µM. 4.7% of 360,000 active; in the data active means activity change below about -50%; inconclusive means mostly about -30% to -49%
#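 THP-1 cells pretreated 1 hr with compounds (up to 57.5 uM final), then stimulated with LPS (250 ng/mL final) plus ATP (1.25 mM final); secreted IL-1B measured by AlphaLISA after 16 hr, decreased signal indicating inhibition.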
# S-ASM inh: inhibitors of human secretory acid sphingomyelinase | placental ASM, HMU-PC fluorogenic substrate, 60 min | Potency, µM (highest dose often 57.5 µM), hits mostly inhibitors | 0.006% of 340,000 active | P17405
# Target sequence (P17405 47-631 limits assumed): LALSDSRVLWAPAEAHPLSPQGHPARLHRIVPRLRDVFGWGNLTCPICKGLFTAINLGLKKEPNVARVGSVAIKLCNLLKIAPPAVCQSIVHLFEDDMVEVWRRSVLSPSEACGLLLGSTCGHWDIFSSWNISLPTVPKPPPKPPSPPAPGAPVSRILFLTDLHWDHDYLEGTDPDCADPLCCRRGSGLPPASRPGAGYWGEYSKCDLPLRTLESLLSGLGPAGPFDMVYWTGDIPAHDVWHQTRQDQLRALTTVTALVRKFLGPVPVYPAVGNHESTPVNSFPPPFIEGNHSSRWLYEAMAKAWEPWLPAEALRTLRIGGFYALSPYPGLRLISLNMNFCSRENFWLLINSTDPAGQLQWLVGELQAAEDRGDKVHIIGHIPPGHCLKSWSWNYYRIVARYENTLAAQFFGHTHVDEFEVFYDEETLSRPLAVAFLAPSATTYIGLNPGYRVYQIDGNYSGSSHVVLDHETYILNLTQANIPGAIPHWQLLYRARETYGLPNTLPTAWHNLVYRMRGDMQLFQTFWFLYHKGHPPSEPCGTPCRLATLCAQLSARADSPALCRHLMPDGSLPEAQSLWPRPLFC
#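 Steps: dispense placental human ASM, pin compound, wait 10 min at room temperature, add HMU-PC0 substrate at 9 uM final, incubate 60 min at 37 °C, add stop solution raising pH to 10, read fluorescence.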
# HepG2 viability: kills HepG2 cells in TGF-b inhibitor counter-screen. Potency, µM (doses to about 46.1 µM), actives largely listed as cytotoxic. 0.76% of 410,000 active. HepG2 CAGA-GFP viability, ATP luminescence, 18 h
#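 HepG2 CAGA-GFP cells (1000/well, DMEM with 1% FBS) received compound, then TGF-beta at 500 pg/mL final, and were incubated 18 hours at 37 degrees C. Viability was read by CellTiter-Glo luminescence. Media-only wells were set as complete cell-killing and DMSO as no toxicity.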
# Numbers stand for hits; 0 = inactive; ? = inconclusive; - = no result shown; ! = a repeat was not active. Sampled rows, rich in hits. Any-hit rate of the full collection: about 19%. Unless noted, the call rests on the fitted dose curve; in most records, active means well fitted curve in the direction sought with a large enough effect; inconclusive means small, poorly fitted or top-dose-only effect, or another doubt; inactive means no such curve, though single readings can be large; an effect the other way counts as inactive or inconclusive.
SMILES,DT40 TDP1 no CPT,TDP1 cell CPT,TGFb inhibitor,IL1B secr inh,S-ASM inh,HepG2 viability
Cc1ccc(COCC(CC(C)C)N2CCN(C(=O)c3cccc(C(F)(F)F)c3)CCC2=O)cc1 (stereo unspecified),?,?,?,0,0,0
CN1CCN(C(=O)CCN2C(=O)/C(=C/c3cccc(Br)c3)SC2=S)CC1,11.6µM,?,17.8µM,-76.0,0,0
Cn1cnc([N+](=O)[O-])c1Oc1ccc2ccccc2c1,?,8.2µM,?,-103,0,0
O=C(NCc1ccc(F)cc1)Nc1nnc([C@H]2C[C@H](O)[C@@H](CO)O2)s1,0,0,0,0,-,0
NNc1nc2sc3c(c2c(=O)n1-c1ccccc1)CCCC3,?,18µM,0,0,0,0
COc1cccc(-c2nc(SCC(=O)Nc3ccc4c(c3)OCCO4)c(-c3ccc(C)cc3)[nH]2)c1,23.1µM,?,?,-,-,0
Cc1cc(C)cc(C(=O)NCC(=O)OCC(=O)Nc2ccc(C)cc2Br)c1,0,0,0,0,0,0
CCCOc1ccc2[nH]c(C(=O)N/N=C/c3cc(OC)c(OC)c(OC)c3)cc2c1,16µM,?,0,0,0,0
Cc1nc(Cc2ccccc2)sc1CC#N,0,0,0,0,0,0
O=C1C(=O)c2ccccc2C(O)=C1C1CCC(c2ccc(Cl)cc2)CC1 (stereo unspecified),2.31µM!,?,0,0,0,0
Cc1ccc(NC(=O)c2cnc(N3CCCCC3)c3ccccc23)c(C)c1,0,?,0,-,-,0
CN1CCN(CCCNC(=O)Cn2c(-c3cccs3)cc3ccccc32)CC1,?,?,0,-,-,0
COc1ccc(NC(=O)CN2CCN(C(=O)N3CCOCC3)CC2)cc1,0,0,0,0,0,3.5µM
COC(=O)c1ccc(/C=N/OCC(=O)NC2CCCC(C)C2C)cc1 (stereo unspecified),?,?,0,0,0,0
O=C(CN1C(=O)CNC1=O)Nc1cc(Cl)cc(Cl)c1,0,0,0,0,0,0
C=CCn1c(SCC(=O)Nc2c(C)n(C)n(-c3ccccc3)c2=O)nc2sc(C)c(-c3ccccc3)c2c1=O,?,29µM,0,0,0,0
O=C(COC(=O)c1cc([N+](=O)[O-])ccc1N1CCCC1)Nc1ccccc1OC(F)F,16µM,?,0,0,0,0
COc1cc2c(cc1OC)-c1cc(Nc3cccc(F)c3)nc(=O)n1CC2,?,0,0,0,0,0
O=C(CNc1cc(S(=O)(=O)N2CCOCC2)ccc1NCC1CCCO1)Nc1ccc(C(F)(F)F)cc1 (stereo unspecified),?,?,0,-62,0,0
CCOc1ccc(/C=N/NC(=O)c2cc3c(OC)cc(OC)c(OC)c3[nH]2)cc1,?,?,0,0,?,0
CCN(CC)CCCNC(=O)CSc1c2c(nc3cc(Cl)ccc13)CCCC2,5.8µM,8.2µM,11.2µM,0,0,22.4µM
Brc1cc2c(cc1Br)OCCOCCOCCOCCO2,10µM,15µM,0,0,0,0
CC(=O)Nc1cccc(NC(=O)CS(=O)(=O)c2cn(CC(=O)N3CCCC3)c3ccccc23)c1,0,0,0,0,0,0
O=[N+]([O-])c1cc2c(cc1[N+](=O)[O-])OCCOCCOCCOCCO2,0,0,0,-86,0,0
COc1ccccc1N1CCN(C(=O)c2ccc3noc(-c4ccccc4)c3c2)CC1,?,?,0,0,-,0
SMILES,DT40 TDP1 no CPT,TDP1 cell CPT,TGFb inhibitor,IL1B secr inh,S-ASM inh,HepG2 viability
COc1ccc(C(CCNC(C)c2ccccc2)c2ccc(F)cc2)cc1 (stereo unspecified),7.3µM,7.3µM,13µM,-50,0,0
CCOc1ccc2[nH]c(C(=O)N/N=C/c3ccccc3OC)cc2c1,7.3µM,5.8µM,0,0,0,0
CN1C2C=CC(=O)C1C1C(=O)N(c3ccccc3)C(=O)C12 (stereo unspecified),18µM,18µM,0,-118,-,0
O=C(O)CN1C(=O)/C(=C\c2cc(Br)ccc2OCc2ccc([N+](=O)[O-])cc2)SC1=S,0,0,?,0,0,0
COc1cccc(OCC(=O)NCC2CCCO2)c1 (stereo unspecified),0,0,0,0,0,0
CC(C)c1nc2c(c(=O)c3ccccc3n2C)c(=O)n1CCc1ccccc1,9.2µM,?,?,-,0,0
COc1cc(C(CC(=O)Nc2cccc(C)n2)N2Cc3ccccc3C2=O)cc(OC)c1OC (stereo unspecified),0,0,0,0,0,0
COC(=O)[C@H](CC(C)C)NC(=O)NCc1ccc(Cl)cc1,0,0,0,0,0,0
CC(=O)c1c(N2CCN(Cc3ccccc3)CC2)nc(=S)n(-c2ccccc2)c1C,23µM,?,0,0,0,0
Cc1ccc2c(c1)/C(=N/N1C(=O)c3ccccc3C1=O)C(=O)N2,0,?,0,0,0,0
CC1=C(C(=O)N2CCOCC2)CC(CC(=O)NCCCN(C)C)C(=O)N1Cc1ccc(F)cc1 (stereo unspecified),0,0,0,0,-,0
Cc1ccc(C)c2c1CCC(=Cc1ccccc1[N+](=O)[O-])C2=O,?,?,0,0,-,0
CC1CSc2n(-c3cccc(C(F)(F)F)c3)cc(-c3ccccc3)[n+]21 (stereo unspecified),16.4µM,?,0,0,0,0
Cc1nc([N+](=O)[O-])c(C(=O)O)n1C,0,0,0,0,0,0
COc1ccc(C(=O)NCC(=O)N2CC=C(c3ccccc3)CC2)cc1OC,25.9µM,?,0,0,0,0
Cc1ccc(S(=O)(=O)N2C[C@@H](C)[C@]3(C2)[C@H](O)[C@H](OC(=O)Nc2cccs2)C[C@H]2C(=O)N(c4ccccc4)C(=O)[C@H]23)cc1,16µM,23µM,?,-109,-,0
Cc1nc(N2CCN(S(=O)(=O)c3ccccc3)CC2)c2cc(-c3ccccc3)sc2n1,?,15µM,0,0,0,0
COCCn1nnnc1C(c1ccc(OC)cc1OC)N1CCN(c2ccccc2)CC1 (stereo unspecified),0,0,0,0,0,0
CSc1ccccc1OCc1cc(C(=O)N(C)C2CCCc3ccccc32)no1 (stereo unspecified),?,?,0,0,0,0
